This note sets out measurements from PubChem BioAssay (NCATS).

Results filed as inconclusive are left out. The source made the active and inactive calls. The call rests on the fitted dose curve; in most records, active means well fitted cell-killing curve with a large enough effect; inconclusive means small, poorly fitted or top-dose-only effect, or effect the other way; inactive means no such curve, though single readings can be large or run the other way. Positions of bridges follow the written chain, without caps; N, C: chain ends. Non-standard residues stand in square brackets, D forms with d. Residues, ends and D or L forms follow the SMILES beside them. ξ: configuration not given here. *: point of attachment. Octanoyl(6-Me) = CCC(C)CCCCC(=O)*; ξThr(3R) = C[C@@H](O)C(N)C(=O)O; dDab = NCC[C@@H](N)C(=O)O; Dab = NCC[C@H](N)C(=O)O
Potency means the concentration at half of the fitted maximal effect.

This assay is described as follows: Quantitative High-Throughput drug screen in 47 multiple myeloma cell lines against the NCATS MIPE library collection: H1112_PLB cell viability assay (AID 1918967; further: nearly all actives have a fitted effect of over 30% in size). To be noted: H1112 myeloma cells viability, ATP luminescence, 48 h; series mostly up to 45.8 µM. From the text: PI: Beverly A. Mock Ph.D.
Laboratory of Cancer Biology and Genetics,
Center for Cancer Research, National Cancer Institute,
National Institute of Health, Bethesda, Maryland
Drug resistance and disease progression are common in multiple myeloma (MM) patients, underscoring the need for new therapeutic combinations. […] We hypothesized that effective combinations would reduce MYC expression and enhance p16 activity. […] These preclinical data identify potentially useful drug combinations for evaluation in drug-resistant MM and reveal potential mechanisms of combined drug sensitivity.
Described herein is the primary MIPE qHTS used to cherrypick compounds. Validated compounds were then further tested for potential synergistic activiy.
[1] Peat TJ, Gaikwad SM, Dubois W, Gyabaah-Kessie N, Zhang S, Gorjifard S, Phyo Z, Andres M, Hughitt VK, Simpson RM, Miller MA, Girvin AT, Taylor A, Williams D, D'Antonio N, Zhang Y, Rajagopalan A, Flietner E, Wilson K, Zhang X, Shinn P, Klumpp-Thomas C, McKnight C, Itkin Z, Chen L, Kazandijian D, Zhang J, Michalowski AM, Simmons JK, Keats J, Thomas CJ, Mock BA. Drug combinations identified by high-throughput screening promote cell cycle transition and upregulate Smad pathways in myeloma. Cancer Lett. 2023 Aug 1;568:216284. doi: 10.1016/j.canlet.2023.216284. Epub 2023 Jun 24. PMID: 37356470; PMCID: PMC10408729.
SEQUENCE No. (e.g., 1, 2, 3, etc.); […] (e.g., Cells, Incubation, Reagent, etc.); VALUE and DESCRIPTION.
1; Cells; 5 uL; white, solid bottom 1536-well Greiner assay plate.
2; Compounds; 23 nL; Kalypsis pin tool (Wako USA) equipped with a 1536-well pin head to transfer to the assay plates.
3; Incubation; 48 hours; 37C incubation.
4; Reagent;5uL; CellTiter Glo (Promega).
5; Detector; 425V; Luminescence; Viewlux PerkinElmer.
NOTES (numbers refer to Sequence numbers above)
1. The cell-based screening methods employed in this study were like those previously published. Briefly, the corresponding myeloma cell lines were screened in 1,536-well plates with 500 cells, 5-uL per well for inhibition of cell viability (assessed by measuring ATP levels with CellTiterGlo).
2. NCATS MIPE 4.0 library of approved and investigational drugs were added using the Kalypsis pin tool. Wells treated with DMSO only for 100% viability and media only wells for 0% viability were used as controls.
3. The assay plates were covered and incubated for 48 hours in a 37C, 5% CO2 incubator with controlled humidity.
4. After 48 hours, CellTilter-GloTM luminescent substrate mix (Promega) reagent was added to the assay plate and plates we incubated for 5 min at room temperature.
5. Signal was measured as median relative luminescence units on a ViewLux (PerkinElmer) multiplate reader.
[1] Heske CM, Davis MI, Baumgart JT, Wilson K, Gormally MV, Chen L, Zhang X, Ceribelli M, Duveau DY, Guha R, Ferrer M, Arnaldez FI, Ji J, Tran HL, Zhang Y, Mendoza A, Helman LJ, Thomas CJ. Matrix Screen Identifies Synergistic Combination of PARP Inhibitors and Nicotinamide Phosphoribosyltransferase (NAMPT) Inhibitors in Ewing Sarcoma. Clin Cancer Res. 2017 Dec 1;23(23):7301-7311. doi: 10.1158/1078-0432.CCR-17-1121. Epub 2017 Sep 12. PMID: 28899971; PMCID: PMC6636827.
Turning to `c1cc(N[C@@H]2CCNC2)nc(-c2cnc3ccc(-c4cn[nH]c4)cn23)c1`, the Potency was 11.8 µM (active). Take `C=Cc1c(C)c2cc3nc(cc4[nH]c(cc5nc(cc1[nH]2)C(C)=C5CCC(=O)O)c(CCC(=O)OC)c4C)[C@@]1(C)C3=CC=C(C(=O)OC)[C@H]1C(=O)OC`: the Potency is 0.235 µM (active). In the case of `C[C@@]12C(=O)OC(=O)[C@@]1(C)C1CCC2O1` it was 3.72 µM (active); in that of `N#CC(=C(N)Sc1ccc(N)cc1)c1ccccc1C(F)(F)F`, 3.32 µM (active); in that of `CCc1ccc(C(=O)Nc2cc(CN3CCN(C)CC3)cc(C(F)(F)F)c2)cc1C#Cc1cnc2ccnn2c1`, 2.64 µM (active). Consider `O=C1NC(=O)[C@@H](c2cn3c4c(cccc24)CCC3)[C@H]1c1c[nH]c2ccccc12`, for which the Potency was 1.66 µM (active). As to `COc1cc(C[C@@H](CO)[C@H](CO)Cc2ccc(O)c(OC)c2)ccc1O`, the Potency is 0.372 µM (active). Under `CC(C)N1[N]C(=C2C=c3cc(O)ccc3=N2)c2c(N)ncnc21` stands 4.18 µM (active); under `C[C@@H]1[C@H](C)CC[C@]2(C(=O)O)CC[C@]3(C)C(=CC[C@@H]4[C@@]5(C)C[C@@H](O)[C@H](O)[C@@](C)(CO)[C@H]5CC[C@]43C)[C@@H]12`, “inactive”; under `O=C(O)C=Cc1ccc(Cn2ccnc2)cc1`, “inactive”.

As to `CC(C)(O)[C@H]1CC[C@@](C)([C@H]2[C@@H](O)C[C@@]3(C)[C@@H]4C[C@H](O[C@@H]5O[C@H](CO)[C@@H](O)[C@H](O)[C@@H]5O)[C@H]5C(C)(C)[C@@H](O[C@@H]6OC[C@@H](O)[C@H](O)[C@@H]6O)CC[C@@]56C[C@@]46CC[C@]23C)O1`, the Potency result is “inactive”. Regarding `Cn1cc(C2=C(c3c4n(c5ccccc35)CCC(CN)C4)C(=O)NC2=O)c2ccccc21` (stereo not given), the Potency was 7.43 µM (active). Consider `Cc1cc(O)c2c(c1)C(=O)c1cccc(O)c1C2=O`, for which the Potency entry is “inactive”. Turning to `CC(O)(C#Cc1ccc2c(c1)N(c1nc(N)ncc1Cl)CC2)c1nccs1` (stereo not given), the Potency is 1.18 µM (active). Take `CC(C(C)N1CC(=O)NC(=O)C1)N1CC(=O)NC(=O)C1` (stereo not given): the Potency result is “inactive”.

Take `CN(C)CCN1C(=O)c2cccc3cc(N)cc(c23)C1=O`: the Potency was 18.7 µM (active). For `C=CC1=C(C(=O)O)N2C(=O)[C@@H](NC(=O)C(=NO)c3csc(N)n3)[C@H]2SC1`, the Potency entry is “inactive”.

With `COc1cc(OC)c(NC(=O)Nc2cc(C)on2)cc1Cl`, the Potency entry is “inactive”. Under `CO[C@@H]1[C@@H](O)[C@H](O)[C@@H](n2c3c(Cl)cccc3c3c4c(c5c6cccc(Cl)c6[nH]c5c32)C(=O)NC4=O)O[C@@H]1CO` stands 0.418 µM (active); under `O=C1NCCc2[nH]c(-c3ccncc3)cc21`, 4.18 µM (active).

Turning to `C[C@H]1O[C@H](O[C@H]2[C@H](O)[C@@H](O)[C@@H](O[C@H]3[C@H](O)[C@@H](O)C(O)O[C@H]3CO)O[C@H]2CO)[C@H](O)[C@@H](O)[C@H]1N[C@H]1C=C(CO)[C@@H](O)[C@H](O)[C@@H]1O` (stereo not given in full), the Potency entry was “inactive”.

As to `CS[C@H]1SC[C@@H]2C(=O)N(C)[C@H](C(C)C)C(=O)OC[C@H](NC(=O)c3cnc4ccccc4n3)C(=O)N[C@H](C)C(=O)N(C)[C@@H]1C(=O)N(C)[C@H](C(C)C)C(=O)OC[C@H](NC(=O)c1cnc3ccccc3n1)C(=O)N[C@H](C)C(=O)N2C`, the Potency is 0.0118 µM (active). For `CC(=O)O[C@H]1C[C@@H]2CC[C@H]3[C@H]4C[C@H]([N+]5(C)CCCCC5)[C@@H](OC(C)=O)[C@@]4(C)CC[C@@H]3[C@@]2(C)C[C@H]1[N+]1(C)CCCCC1`, the Potency result was “inactive”. For `NC(=O)Nc1cc(-c2ccc(CN3CCOCC3)cc2)sc1C(N)=O`, the Potency is 5.26 µM (active). Under `CCN(C(=O)c1c(O)c2c(Cl)cccc2n(C)c1=O)c1ccccc1` stands “inactive”; under `COc1cc(C)c(C=CC(C)=CC=CC(C)=CC(=O)O)c(C)c1C`, “inactive”.

As for `NC(=O)N1CCC(CC(=O)N2CCC([C@H]3c4ncc(Br)cc4CCc4cc(Cl)cc(Br)c43)CC2)CC1`, the Potency is 10.5 µM (active). Under `COc1cc(OC)cc(-c2ccc3ncc4ccc(=O)n(-c5ccc(N6CCNCC6)c(C(F)(F)F)c5)c4c3c2)c1` stands 2.09 µM (active); under `c1ccc(CNc2nc(NCc3ccccc3)c3ccccc3n2)cc1`, 11.8 µM (active); under `Cc1cnn(C)c1C(=O)Nc1cc(Nc2ccc3c(C=Cc4ccccn4)n[nH]c3c2)ccc1F`, 8.33 µM (active). On to `CN1CCCN(C(=O)c2cccc(-c3ccc(C=C4C(=O)Nc5ccc(Cl)cc54)o3)c2)CC1`, for which the Potency is 26.4 µM (active). Regarding `CCC(C)CCCCC(=O)N[C@@H](CCN)C(=O)NC(C(=O)N[C@H](CCN)C(=O)N[C@@H]1CCNC(=O)C([C@@H](C)O)NC(=O)[C@@H](CCN)NC(=O)[C@@H](CCN)NC(=O)[C@@H](CC(C)C)NC(=O)[C@H](Cc2ccccc2)NC(=O)[C@H](CCN)NC1=O)[C@@H](C)O` (stereo partly drawn) ({Octanoyl(6-Me)}-[Dab][ξThr(3R)][dDab][dDab][Dab]F[dL][dDab][dDab][ξThr(3R)]; lactam 4-C), the Potency result is “inactive”.

As to `CC1(C)O[C@@H]2C[C@H]3[C@@H]4CCC5=CC(=O)C=C[C@]5(C)[C@@H]4[C@@H](O)C[C@]3(C)[C@]2(C(=O)CO)O1`, the Potency result is “inactive”. In the case of `Oc1ccc(-c2ccc(-c3cc(Nc4cccc(CNC5CC5)c4)n[nH]3)cc2)c(O)c1` it was 1.48 µM (active).

For the compound `N#CC(=Cc1ccc(O)c(O)c1)C(=O)NCc1ccccc1`, the Potency is 7.43 µM (active). In the case of `COC(=O)[C@H](CCCN=C(N)N)NS(=O)(=O)c1ccc(C)cc1` it was “inactive”; in that of `CCOC(=O)[C@@H](N)Cc1ccc(-c2cc(O[C@H](c3ccc(Cl)cc3-n3ccc(C)n3)C(F)(F)F)nc(N)n2)cc1`, 10.5 µM (active); in that of `CC(Oc1ccc(O)cc1)(P(=O)(O)O)P(=O)(O)O`, “inactive”.

For the compound `C[N+](C)([O-])CCNc1ccc(NCC[N+](C)(C)[O-])c2c1C(=O)c1c(O)ccc(O)c1C2=O`, the Potency result was “inactive”. Consider `C[C@H]1C[C@H]2[C@@H]3CCC4=CC(=O)C=C[C@]4(C)[C@@H]3C(=O)C[C@]2(C)[C@@]1(O)C(=O)CO`, for which the Potency result was “inactive”.
